Assay outcomes from PubChem.
ERAP1 HTS inh: human ERAP1 aminopeptidase inhibitors, primary screen, biochemical, single point, plate reader | AID 652197, 2013 | recombinant ERAP1, Leu-AMC fluorescence, 60 min | inhibition, % at 10.7 µM | 0.15% of 340,000 active;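 active means mean replicate inhibition of at least 30%, or all replicates individually reaching that 30% level; inactive means mean below 30% and not every replicate reaching it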;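 further: 0% = neutral control wells and 100% = L-leucinethiol positive control wells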
SIRT5 inh: SIRT5 desuccinylase inhibitors, primary screen, biochemical, fluorescence imaging, single point, set 5; inhibition, % at 15 µM; NAD-dependent protein deacylase sirtuin-5, mitochondrial (Homo sapiens), Q9NXA8; AID 652115, 2013; Purified SirT5, succinyl-peptide AMC, trypsin-coupled fluorescence; 1.1% of 330,000 active; in the data active means inhibition above about 15%
Target sequence (Q9NXA8 whole entry, looked up): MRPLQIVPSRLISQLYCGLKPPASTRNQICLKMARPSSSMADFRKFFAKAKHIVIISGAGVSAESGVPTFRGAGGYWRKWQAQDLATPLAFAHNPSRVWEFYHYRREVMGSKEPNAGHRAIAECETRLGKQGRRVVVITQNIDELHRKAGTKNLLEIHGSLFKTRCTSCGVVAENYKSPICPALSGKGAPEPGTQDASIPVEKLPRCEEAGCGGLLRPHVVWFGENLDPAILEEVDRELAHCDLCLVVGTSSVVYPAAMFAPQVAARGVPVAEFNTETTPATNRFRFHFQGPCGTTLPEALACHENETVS
CASP6 VEID inh: human caspase-6 inhibitors, primary screen, biochemical, VEID-R110 fluorescence, single point, set 2. purified caspase-6, Z-VEID-R110 cleavage fluorescence. inhibition, % at 12.5 µM. 0.53% of 350,000 active;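 active means mean inhibition across replicates at least about 35%, with every replicate also reaching that limit, limit read from the data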;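 further: 0% = median of neutral control wells and 100% = no fluorescence left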
FGF22 binding: binders of human FGF22 protein, primary screen, FGF22 synaptogenesis inhibitor project, biophysical, thermal shift, single point; Fibroblast growth factor 22 (Homo sapiens), Q9HCT0; recombinant FGF22 thermal shift, SYPRO orange fluorescence; percent of sucrose octasulfate shift, DMSO zero; activity (Tm shift, normalised), % at 9.99 µM; 1.5% of 340,000 active; AID 651658, 2012;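 active means mean Tm shift, scaled 0 neutral to 100 positive control, at about 1.3% or above, every replicate too, limit read from the data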
Target sequence (Q9HCT0 whole entry, looked up): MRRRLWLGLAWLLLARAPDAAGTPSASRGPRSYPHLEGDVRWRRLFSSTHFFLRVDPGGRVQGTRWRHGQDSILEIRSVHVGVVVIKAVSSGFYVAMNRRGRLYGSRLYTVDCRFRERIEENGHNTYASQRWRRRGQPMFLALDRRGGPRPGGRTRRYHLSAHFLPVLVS
* marks the source's active call; other numbers are inactive results; nt = no result given; ! = not active in a repeat. Only some compounds are listed: those with a hit (about 3.1% of all), similar ones and a draw of the others.

SMILES	ERAP1 HTS inh	SIRT5 inh	CASP6 VEID inh	FGF22 binding
CCOc1ccc(CN2CCCC(CO)(Cc3ccccc3F)C2)cc1 (stereo not given)	3.8	-1.4	0.6	0.2
CC(=O)N1CC(=O)N2[C@@H](CO)[C@H](c3ccc(-c4ccc(C(=O)N(C)C)cc4)cc3)[C@@H]2C1	nt	22.7*	nt	nt
COC(=O)CCc1c(C)c(C(=O)c2ccc(F)cc2)c2ccccn12	-2.1	-2.7	0.2	42.6
O=C(Nc1ccccc1C(F)(F)F)NC1(C(=O)N2CCOCC2)CCCCC1	-0.3	7.6	86.0*	0.6
COCc1cc(C)nc(OCC(=O)N/N=C/c2ccccc2O)c1C#N	-3.6	-2.0	-6.8	44.0*
N#CCC1(O)C(=O)N(Cc2ccccc2)c2ccccc21 (stereo not given)	0.3	22.3*	-2.6	0.0
CCc1ccccc1Nc1nc(N)nc(CSCC(=O)Nc2ccc(C)c(C)c2)n1	6.7	15.7*	1.3	0.0
Cc1c(C#N)c(O)[nH]c(=O)c1N=Nc1ccc(S(N)(=O)=O)cc1	7.5	0.1	44.4*	-0.1
COCC(=O)N(C)C[C@@H]1Oc2cc(C#CCC3CCCC3)ccc2S(=O)(=O)N([C@@H](C)CO)C[C@@H]1C	nt	-3.1	nt	-0.4
O=C(NN1C(=O)/C(=C/C=C/c2ccco2)SC1=S)c1ccncc1	3.5	42.8*	76.1*	-0.2
Cc1ccc(S(=O)(=O)N(C)C[C@H]2Oc3c(NS(=O)(=O)c4ccc(Cl)cc4)cccc3C(=O)N([C@@H](C)CO)C[C@H]2C)cc1	1.3	2.6	-1.9	-0.1
CCC(=O)Nc1ccc2c(c1)C(=O)N(C)[C@H]1CC[C@@H](CC(=O)N[C@H](C)c3ccccc3)O[C@H]1CO2	-1.1	-3.9	1.3	0.0
CCOC(=O)N1CCN(C(=O)CN(C)S(=O)(=O)c2ccc3c(c2)c(=O)n(C)c(=O)n3C)CC1	-0.2	3.4	42.0*	0.3
Cc1ccc2cc(F)ccc2n1	0.5	nt	-2.8	-0.2
O=C(CCCN1C(=O)/C(=C\c2ccco2)SC1=S)Nc1ccc(O)cc1C(=O)O	24.3	39.9*	nt	nt
Cc1ccc(S(=O)(=O)NC(=O)c2ccc(Br)o2)cc1	-0.7	34.7*	0.4	0.1
CN1C(=O)c2cc(NC(=O)C3CCCCC3)ccc2OC[C@H]2O[C@H](CC(=O)NC3CCCC3)CC[C@H]21	0.6	-2.2	4.9	0.0
O=C(C[C@H]1CC[C@H]2[C@@H](COC[C@H](O)CN2C(=O)Nc2cccc(F)c2)O1)NCc1ccccc1Cl	-0.4	10.9	9.1	0.5
CCC(=O)N(C1=C(NC(C)C)C(=O)c2ccccc2C1=O)C(C)C	13.1	-0.7	43.7*	-0.1
C[C@@H]1CN([C@@H](C)CO)S(=O)(=O)c2ccc(C#Cc3ccc(F)cc3)cc2O[C@H]1CN(C)S(=O)(=O)c1ccc(F)cc1	-4.1	23.0*	-4.3	0.0
Clc1ccc(-c2c[nH]c3ccccc23)nn1	-3.3	-0.4	0.3	43.1*
CS(=O)(=O)Nc1ccc2c(c1)[C@H]1C[C@@H](CC(=O)NCc3cccnc3)O[C@@H](CO)[C@H]1O2	-0.3	-5.7	2.6	-0.1
C[C@H]1CN([C@@H](C)CO)C(=O)c2cccc(NS(=O)(=O)c3cn(C)cn3)c2O[C@@H]1CN(C)Cc1ccncc1	2.0	-4.2	0.0	0.0
N#Cc1c(SCC(=O)Nc2cccc(F)c2)sc2c(O)cc(=O)[nH]c12	-6.2	10.1	43.7*	nt
Nc1ccc(CSc2ccccc2)cc1	-3.7	1.5	-4.4	43.0*
SMILES	ERAP1 HTS inh	SIRT5 inh	CASP6 VEID inh	FGF22 binding
COc1ccc(N2CCN(C(=O)[C@H](C)NC(=O)c3ccccc3Cl)CC2)cc1	-0.4	-2.5	4.0	-1.0
CSCc1ccc(C(=O)OCc2nc3ccccc3s2)o1	0.3	nt	9.1	42.9*
Cc1cn(CC(=O)NCc2ccccc2)c(=O)[nH]c1=O	nt	19.6*	-5.3	0.1
O=C(/C=C/c1ccccc1)Oc1ccccc1C(=S)N1CCOCC1	-0.2	-1.5	2.7	43.2*
Cc1cc(NC(=O)CCC(=O)N(Cc2ccc(F)cc2)C(C(=O)NC2CCCC2)c2ccco2)no1 (stereo not given)	-5.0	-3.5	-0.3	-0.4
Cc1noc(C)c1NC(=O)N(C)C[C@H]1OCCCC[C@@H](C)Oc2ccc(NC(=O)c3ccncc3)cc2C(=O)N([C@H](C)CO)C[C@H]1C	-0.8	-0.4	-1.8	0.0
CNCc1sccc1C	7.4	0.1	0.9	43.3*
COCC(=O)Nc1ccc2c(c1)C(=O)N(C)C[C@H](OC)[C@@H](C)CN(C(=O)c1ccccc1F)[C@@H](C)CO2	4.0	-5.2	-0.8	0.0
COc1ccccc1NC(=S)N1CCC(c2nc3cc(C)c(C)cc3[nH]2)CC1	2.2	-5.0	-0.9	nt
O=C(Nc1nc(-c2ccc3c(c2)OCO3)cs1)C1COc2ccccc2O1 (stereo not given)	3.5	15.8*	-0.9	0.0
CCCC#Cc1ccc2c(c1)O[C@@H](CN(C)C(=O)c1ccccc1F)[C@@H](C)CN([C@@H](C)CO)S2(=O)=O	3.6	16.9*	4.6	-0.9
CCCC#Cc1ccc2c(c1)O[C@@H](CN(C)CC1CCOCC1)[C@H](C)CN([C@H](C)CO)S2(=O)=O	-2.7	23.5*	2.5	0.0
COc1cccc(CN2CCN(Cc3[nH]c4ccccc4c3C)CC2CCO)c1 (stereo not given)	-3.2	-4.8	-1.8	43.0*
CC(=O)c1ccc(NC(=O)COC(=O)CC2CC3CCC2C3)cc1 (stereo not given)	3.5	3.4	-1.2	0.1
Cc1c(C(=O)NCc2ccccn2)oc2ccc(S(=O)(=O)N3CCC4(CC3)OCCO4)cc12	-6.3	0.3	1.0	43.0*
COc1ccc(S(=O)(=O)N(C)C[C@@H]2Oc3c(NS(=O)(=O)c4ccc(Cl)cc4)cccc3C(=O)N([C@@H](C)CO)C[C@H]2C)cc1	nt	nt	nt	0.1
COc1ccc(C(NC(=O)C2CCN(CCc3ccccc3)CC2)c2ccccn2)cc1 (stereo not given)	-1.7	15.2*	-1.9	-0.2
C[C@H]1CN([C@@H](C)CO)C(=O)c2cccc(NC(=O)c3ccc(-c4nccs4)cc3)c2O[C@H]1CN(C)Cc1ccc(C(F)(F)F)cc1	-0.3	16.6*	5.7	0.1
CC(=O)OC(C[N+]1(C)CCCCCC1)c1ccccc1 (stereo not given)	16.9	0.5	-9.0	0.2
Cc1cc(NC(=O)CCC(=O)N(Cc2ccccc2)C(C(=O)NC2CCCC2)c2ccco2)no1 (stereo not given)	-0.8	77.8*	3.0	-0.5
COc1cccc(-c2ccc3c(c2)O[C@H](CN(C)C(=O)c2ccccc2F)[C@H](C)CN([C@H](C)CO)S3(=O)=O)c1	2.0	36.6*!	-7.2	-0.7
CC(=O)N1CC(=O)N2[C@H](CO)[C@@H](c3ccc(-c4cccc(C(=O)N(C)C)c4)cc3)[C@@H]2C1	nt	-0.3	nt	nt
C[C@H](CO)N1C[C@H](C)[C@H](CN(C)S(C)(=O)=O)Oc2ncc(-c3ccccc3)cc2C1=O	-2.0	-1.5	1.7	-0.2
